According to PubChem BioAssay AID2517 (National Center for Advancing Translational Sciences (NCATS), 2010):
Several values for one entry are separate records, joined by “and”; a condition that tells them apart may be missing. Equal values may be shown once. Among all 350,000 compounds or so, about 1,200 (0.34%) were called active. Roughly 3% stayed inconclusive and do not appear here. Calls come from the whole dose curve; as a rule, active = well fitted inhibition curve with a large enough effect; inconclusive = small, poorly fitted or top-dose-only effect; inactive = no such curve, though single readings can be large or run the other way. This excerpt belongs to a sample that is enriched for actives. Some structures have more than one record in an assay (separate samples or runs), and their calls can disagree. Positions of bridges follow the written chain, without caps; N, C: chain ends. Non-standard residues stand in square brackets, D forms with d. Residues, ends and D or L forms follow the SMILES beside them. *: point of attachment. X1 = CC[C@H](C)CCCCC(=O)*; Dab = NCC[C@H](N)C(=O)O
Note: nearly all actives have a fitted effect of over 55% in size.
Potency is the fitted concentration of half-maximal effect.
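Throughout, for activity change, negative = inhibition: plate controls were vehicle for no effect and reference inhibitor for full effect.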

Each compound was assayed against DNA repair nuclease/redox regulator APEX1 (Homo sapiens) (UniProt P27695) (assay: qHTS Assay for Inhibitors of the Human Apurinic/apyrimidinic Endonuclease 1 (APE1)). Conditions: recombinant APE1, TAMRA/BHQ-2 abasic DNA cleavage fluorescence; activity change, negative = inhibition: at 65.8 µM (top of the series).
Sequence of DNA repair nuclease/redox regulator APEX1 (Homo sapiens) (P27695 whole entry, looked up): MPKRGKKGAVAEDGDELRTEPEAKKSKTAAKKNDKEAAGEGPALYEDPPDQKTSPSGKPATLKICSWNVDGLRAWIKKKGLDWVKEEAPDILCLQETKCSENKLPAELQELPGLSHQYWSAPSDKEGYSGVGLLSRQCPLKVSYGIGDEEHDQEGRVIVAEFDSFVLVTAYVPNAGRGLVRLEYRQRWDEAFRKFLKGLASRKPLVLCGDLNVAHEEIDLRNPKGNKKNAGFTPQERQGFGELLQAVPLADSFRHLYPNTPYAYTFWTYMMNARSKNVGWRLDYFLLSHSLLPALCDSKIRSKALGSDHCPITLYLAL
Outline: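 Activity was derived from the fluorescence gain between first and third kinetic reads (60 s intervals, ex 525/em 598 nm) after 50 nM THF-abasic TAMRA/BHQ-2 duplex was added to 0.75 nM APE1 preincubated 15 min with compound.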
For `OCCC(O)CO` (stereo not drawn), the Potency was “inactive”. In the case of `N#Cc1ccc(CN2CCCC3(CCN(C(=O)c4ccco4)CC3)C2)cc1`, the “activity change, negative = inhibition” value is reported as -2.4% (inactive). `COc1ccc(Cl)cc1NC(=O)CCS(=O)(=O)c1ccc(Br)cc1` was tested, and the Potency was 11.9 µM (active). With `O=c1nc2s/c(=C\c3ccco3)c(=O)n2nc1Cc1ccccc1` the Potency was 4.47 µM (active). In the case of `CO[C@H]1COC(=O)[C@@H](OCc2ccccc2)/C=C\[C@H](C)[C@@H](OC)COC(=O)[C@H](OCc2ccccc2)/C=C\[C@@H]1C`, the activity change, negative = inhibition is reported as 33.1% [at 12.4 µM] (inactive). In the case of `CC(=O)OCC1OC(C#Cc2ccccc2Cl)C=CC1OC(C)=O` (stereo not drawn), the activity change, negative = inhibition is reported as -9.65% [at 12.4 µM] (inactive). `Cn1cc(-c2nc3cnc(N4CCNCC4)nc3n(CCc3ccccc3)c2=O)c2ccccc21` was tested, and the “activity change, negative = inhibition” value was -2.84% (inactive). In the case of `CCOC(=O)C(Cc1ccccc1)NC(=O)CCC(=O)c1ccc(OC)cc1` (stereo not drawn), the “activity change, negative = inhibition” value is reported as 24.9% (inactive). In the case of `C/C=C/C1=C(C(=O)O)N2C(=O)[C@@H](NC(=O)[C@H](N)c3ccc(O)cc3)[C@H]2SC1`, the “activity change, negative = inhibition” value is reported as 0.591% (inactive). For `CC[C@H](C)CCCCC(=O)N[C@@H](CCN)C(=O)N[C@H](C(=O)N[C@@H](CCN)C(=O)N[C@H]1CCNC(=O)[C@@H]([C@H](C)O)NC(=O)[C@H](CCN)NC(=O)[C@H](CCN)NC(=O)[C@H](CC(C)C)NC(=O)[C@@H](CC(C)C)NC(=O)[C@H](CCN)NC1=O)[C@@H](C)O` (X1-[Dab]T[Dab][Dab][Dab][dL]L[Dab][Dab][dT]; lactam 4-C), the “activity change, negative = inhibition” value was 9.36% [at 21 µM] (inactive). `CC(C)[C@@H](OCc1ccccc1)[C@H](C)/C=N\OC[C@@H](C)[C@H](OCc1ccccc1)C(C)C` was tested, and the activity change, negative = inhibition was -2.11% [at 12.4 µM] (inactive). In the case of `CCCCC/C=C/C=C/C=O`, the “activity change, negative = inhibition” value is reported as 2.61% (inactive). `COc1ccc(C2=Nn3c(nnc3-c3ccccc3F)SC2)cc1OC` was tested, and the Potency was “inactive”. `COc1ccc(OC)c(NC(=O)N[C@H](Cc2ccccc2)C(=O)NN)c1` was tested, and the “activity change, negative = inhibition” value was 10.3% (inactive). For `CCOc1ccc(OCC)c(NC(=O)CCS(=O)(=O)c2ccc(C)cc2)c1`, the “activity change, negative = inhibition” value was -15.2% (inactive). `Cc1ccc(C(=O)NNC(=O)c2ccc3c(c2)OCCO3)cc1` was tested, and the “activity change, negative = inhibition” value was 42.9% (inactive). `C=CCOC(=O)COCCC(C)C` was tested, and the “activity change, negative = inhibition” value was 16.3% (inactive). For `C[C@H]1Cc2c(COc3ccccc3)nc3c(c2CO1)CN(C(=O)Nc1cccc(C#N)c1)CC3`, the activity change, negative = inhibition was -2.12% [at 12.4 µM] (inactive). With `CC(C)(C)OC(=O)C1=C(CO)CS[C@@H]2[C@H](NC(=O)Cc3ccccc3)C(=O)N12` the “activity change, negative = inhibition” value was -6.04% (inactive). `COc1ccc(-c2nc3c(c4c2C[C@H](c2ccccc2)OC4)CN(C(=O)c2cccnc2)CC3)c(C)c1` was tested, and the activity change, negative = inhibition was -2.55% [at 12.4 µM] (inactive). With `COc1ccc(-c2nn(-c3ccccc3)cc2/C=C2/SC(=S)N(CCCC(=O)O)C2=O)c(C)c1` the Potency was 29.9 µM (active). For `C=CC(C1=CC(=O)C=CC1=O)c1ccc(O)cc1` (stereo not drawn), the “activity change, negative = inhibition” value was 0.838% (inactive). `COC(=O)C1(C)C=CC2(CCCCC2)N1C(C)=O` (stereo not drawn) was tested, and the “activity change, negative = inhibition” value was 10.3% (inactive). With `Cc1ccc(C(=O)NNc2ncnc3ccccc23)cc1` the “activity change, negative = inhibition” value was 8.13% (inactive). For `Cc1nnc(SCC2=C(C(=O)O)N3C(=O)C(NC(=O)Cn4nc(C)c(Cl)c4C)C3SC2)s1` (stereo not drawn), the “activity change, negative = inhibition” value was -12.4% (inactive). For `C[C@H]1CCC[C@@]2(C)CCCC[C@]12O`, the “activity change, negative = inhibition” value was 9.26% (inactive). In the case of `CO[C@H]1C=CO[C@@]2(C)Oc3c(C)c(O)c4c(O)c(c(/C=N/N5CCN(C)CC5)c(O)c4c3C2=O)NC(=O)/C(C)=C\C=C[C@H](C)[C@H](O)[C@@H](C)[C@@H](O)[C@@H](C)[C@H](OC(C)=O)[C@@H]1C`, the “activity change, negative = inhibition” value is reported as -5.53% (inactive). `CCNc1ccc(C(=O)OCC(=O)N2c3ccccc3NC(=O)C2(C)C)cc1[N+](=O)[O-]` was tested, and the “activity change, negative = inhibition” value was 3.79% (inactive). With `Cc1cc(C)cc(C(=O)NC2C(=O)N3C(C(=O)O)=C(CSc4nnc(C)s4)CSC23)c1` (stereo not drawn) the “activity change, negative = inhibition” value was 11% (inactive). For `C=CC1=C2C=C(C3CC3)N(CC(C)C)C=C2C(=O)C(C)(OC(=O)c2ccco2)C1=O` (stereo not drawn), the activity change, negative = inhibition was -5.75% [at 12.4 µM] (inactive). For `COc1cccc(Cn2c(=O)cnc3cncnc32)c1`, the “activity change, negative = inhibition” value was -0.484% (inactive). For `O=C(c1csnn1)N1CCC[C@@]2(CCN(c3cccc(-c4ccccc4)c3)C2)C1`, the “activity change, negative = inhibition” value was 1.07% (inactive). In the case of `O=C1N[C@@H](c2ccccc2)COC(=O)[C@H](Cc2ccc(F)cc2)C/C=C\C[C@@H]1CC(=O)N(CCO)Cc1ccccc1`, the Potency is reported as “inactive”. In the case of `COc1ccc(Oc2ncc3nc(-c4ccc(F)cc4)c(=O)n(C)c3n2)cc1`, the “activity change, negative = inhibition” value is reported as 3% (inactive). With `COc1cc([C@H](Cc2ccccc2)NC(C)=O)oc(=O)c1` the Potency was 28.2 µM (active). For `CO/N=C(\C(=O)N[C@@H]1C(=O)N2C(C(=O)O)=C(COC(C)=O)CS[C@H]12)c1csc(N)n1` (stereo in doubt), the Potency was “inactive and 10 µM (active) and 10.6 µM (active)”. `O=C(CCS(=O)(=O)c1ccc(Br)cc1)NCCc1ccc(Cl)cc1` was tested, and the “activity change, negative = inhibition” value was -4.92% (inactive). In the case of `COCCNC(=O)Nc1ccc2nc(-c3ccco3)c(-c3ccco3)nc2c1`, the Potency is reported as 6.31 µM (active). `COc1ccccc1CNc1ncnc2ccc(-c3c(C)noc3C)cc12` was tested, and the “activity change, negative = inhibition” value was -3.18% (inactive). `CC(C)CO` was tested, and the “activity change, negative = inhibition” value was 2.7% (inactive). For `Cn1cccc1C(=O)N1CCC2(CC1)CN(c1cccc(-c3ccccc3)c1)C2`, the “activity change, negative = inhibition” value was -0.0489% (inactive). With `Cc1csc(-c2coc3cc(O[C@@H]4O[C@H](CO)[C@@H](O)[C@@H](O)[C@H]4O)ccc3c2=O)n1` the “activity change, negative = inhibition” value was -2.33% (inactive). With `OC[C@H]1O[C@@H](n2cnc3c(NC4CCCC4)ncnc32)[C@H](O)[C@H]1O` the “activity change, negative = inhibition” value was -5.52% (inactive). For `Cc1ccc(CNc2ccc(N3CCN(C(=O)OC(C)(C)C)CC3)cc2)cc1`, the “activity change, negative = inhibition” value was -2.24% (inactive). In the case of `C/C(CCN1CCCCc2nc(C)c(C)cc21)=N\O[C@@H](C)c1cn([C@@H]2COC[C@@H]2O)nn1`, the activity change, negative = inhibition is reported as 11.9% [at 12.4 µM] (inactive). For `CCC(C)[C@@H](N)C(=O)O` (stereo partly drawn), the Potency was “inactive”. For `Cc1cc(C(=O)OCC(=O)N2c3ccccc3NC(=O)C2(C)C)c(C)n1-c1ccccc1`, the “activity change, negative = inhibition” value was -7.54% (inactive). For `COC(=O)C1(C)C=CCN1C(=O)c1ccccc1` (stereo not drawn), the “activity change, negative = inhibition” value was 10.2% (inactive).
